Compound activity as filed in PubChem.
Mtb FBA inh: Mtb fructose-bisphosphate aldolase inhibition. P9WQA3. purified M. tuberculosis FBA, fluorescence read-out. inhibition, % at 1 µM. 2.3% of 360,000 active. AID 588726; in the data active = inhibition above about 27%;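 also: 0% = vehicle and 100% = reference inhibitor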
Rv3671c inh: Rv3671c (M. tuberculosis) protease inhibition. P9WHR9. inhibition, % at 5.96 µM. 0.048% of 320,000 active. AID 2606; in the data active = inhibition above about 38%;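 also: extracellular domain of Rv3671c used as enzyme; 0% = enzyme with DMSO and 100% = no enzyme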
Mtb UGM inh: inhibitors of M. tuberculosis UDP-galactopyranose mutase; P9WIQ1; purified UGM, fluorescence polarization probe displacement; inhibition, % at 10 µM; 0.06% of 320,000 active; in the data active = inhibition above about 10%, passing the limit was not always enough
GDH-TPI counter: inhibits GDH-TPI coupling enzymes, artifact for Mtb FBA screen. GDH-TPI coupled enzyme counterscreen, NADH absorbance. inhibition, % at 4.8 µM. 1.2% of 360,000 active. AID 588335; in the data active = inhibition above about 30%;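 also: 0% = DMSO wells and 100% = wells lacking the enzyme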
Mtb bLac sens: beta-lactam sensitization of Mtb H37Rv; M. tuberculosis H37Rv growth with meropenem, percent inhibition; inhibition, % at 25 µM; 0.27% of 330,000 active; AID 434955; call rule not given here;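 also: growth measured after seven days incubation then overnight dye step; 0% = bacteria only wells and 100% = bacteria with antibiotic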
RecA intein inh: blocks M. tuberculosis RecA intein splicing. 0.75% of 290,000 active. cell-free RecA intein splicing, fluorescence. P9WHJ3. inhibition, % (test concentration not listed); in the data active = inhibition above about 30%;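 also: 0% = vehicle wells and 100% = reference inhibitor control wells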
* marks the source's active call; other numbers are inactive results; i = inactive; ? = inconclusive; / = not tested or not shown; + = active, no number. A selection: hits, their analogues and other compounds. The true share with any hit is near 4%.

SMILES	Mtb FBA inh	Rv3671c inh	Mtb UGM inh	GDH-TPI counter	Mtb bLac sens	RecA intein inh
c1csc(-c2ccnc3ncnn23)c1	160*	5	-1	24	-5	-1
COc1ccc(CN2C(=O)c3cccnc3C2O)cc1 (stereo unspecified)	0	4	7	-6	-5	26
Cc1c2c(nc3c(C(=O)NC4CC4)cnn13)CCCC2	1	1	/	1	4	-1
CN(Cc1ccccc1C(F)(F)F)C(=O)C1CCC(=O)N(CC2CCCCC2)C1 (stereo unspecified)	-2	/	/	4	/	/
CCN1CCN(C(=O)c2cc3c(s2)-c2c(C)cccc2OC3)CC1	+	4	2	13	-9	-58
CCOP(=O)(OCC)c1nc(-c2cccc3ccccc23)oc1NCCc1ccc(OC)cc1	168*	7	-2	7	5	-2
O=C(NC1CCS(=O)(=O)C1)c1cccc(Cl)c1 (stereo unspecified)	-2	6	-1	-7	-15	3
COc1ccc(/C=N/NC(=O)c2cc[n+]([O-])cc2)cc1OC	-1	-2	-4	21	-6	-1
CCOC(=O)N1CCc2c(sc(N)c2C#N)C1	/	0	-2	/	-7	3
CCOC(=O)/C(=C\C=C\c1ccccc1)NC(=O)c1ccccc1	3	-5	-2	67*	6	1
O=C(NCCc1ccccc1)c1coc(=O)c(Br)c1	24	/	0	41*	0	-1
CC1(C)Cc2c(c(N3CCOCC3)nc3sc4c(NCCN)ncnc4c23)CO1	12	/	/	47*	/	/
CO[C@H]1C=CO[C@@]2(C)Oc3c(C)c(O)c4c(O)c(c(C=NN5CCN(C)CC5)c(O)c4c3C2=O)NC(=O)C(C)=CC=C[C@H](C)[C@H](O)[C@@H](C)[C@@H](O)[C@@H](C)[C@H](OC(C)=O)[C@@H]1C	-13	-9	-1	40*	100	?
Cn1c(O)c(/C=N/c2ccccn2)c(=O)n(C)c1=O	1	3	3	33*	2	1
Nc1c(C(=O)NCc2ccco2)c2nc3ccccc3nc2n1CCc1ccc(F)cc1	28*	-102	-1	4	94	-56
COc1ccc(C2C(C#N)=C(N)Oc3c2c(C)nn3-c2ccccc2)cc1Cn1nc(C)c([N+](=O)[O-])c1C (stereo unspecified)	0	10	2	20	0	54*
Cc1cc(=O)oc2cc(OCC(=O)Nc3nccs3)ccc12	14	-7	-3	21	0	0
O=C(Nc1nnc(-c2ccccc2F)s1)C1CCCO1 (stereo unspecified)	2	-4	1	-1	2	1
CCCc1ccc(C2=Nn3c(nnc3C(C)C)SC2)cc1	-1	0	-3	6	92	4
CCOC(=O)C1=C(C)OC(N)=C(C#N)C1c1ccccc1 (stereo unspecified)	3	-2	0	0	-1	-3
CCOC(=O)c1cc2c(=O)n3ccccc3nc2n(CCCOC)c1=NC(=O)C(C)(C)C	+	-2	-1	16	4	i
Brc1ccc(/C=N/n2cnnc2)s1	-1	-7	0	12	-4	-2
Cc1ccccc1-c1n[nH]nc1C1=CC(=O)C[C@H](c2ccc(F)cc2)C1	-4	/	/	4	/	/
CCOC(=O)N1CCc2c(sc3nc4n(c(=O)c23)N=C(C)CS4)C1	10	-3	0	31*	-5	-3
O=C(Nc1nccs1)c1ccccc1Br	1	-8	-3	9	-7	2
SMILES	Mtb FBA inh	Rv3671c inh	Mtb UGM inh	GDH-TPI counter	Mtb bLac sens	RecA intein inh
Cc1cc(NS(=O)(=O)c2ccc(NC(=O)/C=C/c3ccco3)cc2)nc(C)n1	3	-3	0	48*	-7	0
COc1ccc(-c2cn3cc(C)ccc3n2)cc1OC	161*	-4	-1	16	-4	1
Cc1ccc(CNC(=O)CNC(=O)c2ccc(C(C)(C)C)cc2)n1C	3	-4	0	1	-3	/
Cc1cccn2cc(-c3c[nH]c4ccccc34)nc12	195*	9	0	4	10	-1
C/C(=N\NC(=O)COc1cccc(C)c1)c1ccc2ccccc2c1O	0	/	0	6	3	-3
Cc1cc(OCC(=O)NC(Cc2ccc(Cl)cc2)C(=O)O)c2c3c(c(=O)oc2c1)CCC3 (stereo unspecified)	72*	-2	1	9	-5	3
Cc1ccc(S(=O)(=O)N/N=C\c2ccc3c(c2)OCO3)cc1	1	0	0	17	4	0
C=CCOc1ccc(/C=N/NC(=O)c2cc3c(OC)cc(OC)cc3[nH]2)cc1	9	-15	-1	32*	6	3
Cc1cccc(CN2CCN(C(=O)Cc3ccccc3)CC2)c1	1	4	2	5	-9	0
CCC(C)Nc1ccc(NC(C)CC)cc1 (stereo unspecified)	-10	-4	1	11	101	/
CC(C)(C)C(=O)Nc1ccc(S(=O)(=O)N2CCCC2)cc1	182*	-8	1	6	-4	-3
Cc1c(C(C)NC(=O)c2cc(COc3cccc4cnccc34)on2)cnn1C (stereo unspecified)	21	5	-1	2	1	1
Nc1ncc2[nH]c(N)nc2n1	19	/	/	-10	/	/
Cc1c(C)c2ccc(OCC(=O)N3CC[C@@]4(O)CCCC[C@H]4C3)cc2oc1=O	87*	1	0	9	-7	-1
CCC(C)NC(=O)c1cc2c(=O)n3ccccc3nc2s1 (stereo unspecified)	+	1	2	17	6	2
Nc1ccc(C(=O)N2CCN(S(=O)(=O)c3ccc(Br)cc3)CC2)cc1[N+](=O)[O-]	3	17	0	-4	-1	1
C[C@@H]1CN([C@@H](C)CO)C(=O)c2cc(Br)cnc2O[C@H]1CN(C)C(=O)Nc1ccc(F)cc1	1	/	/	5	/	/
CCN(CC)S(=O)(=O)c1ccc(N/N=C/c2ccc(O)cc2O)nc1	-2	11	4	40*	13	9
CC1CCN(c2ccc3c(c2)S(=O)(=O)c2cccc(C(=O)NCc4ccc(F)cc4)c2C3=O)CC1	-3	-1	7	-2	6	/
COc1ccc(C(=O)Nc2nnc(Cc3ccc(OC)c(OC)c3)s2)cc1	1	-1	-1	-1	8	-6
COc1ccc(NC(=O)c2cc3c(-c4ccc(OC)c(OC)c4)nn(C)c3s2)cc1OC	2	26	2	38*	-6	5
Cc1nc(N2CCC(C)CC2)c2c(C)c(C(=O)Nc3ccc4c(c3)OCCO4)sc2n1	0	-5	2	11	99	3
CN1C(=O)C(=Cc2ccccc2Oc2ccc(Cl)cc2)C(=O)N(C)C1=O	131*	-3	-3	2	-11	7
CC(=O)Nc1ccc(C2=NN(c3ccccc3)C(c3cccs3)C2)cc1 (stereo unspecified)	189*	12	-2	7	5	-7
CC(=O)c1ccc(N2CCN(C(=S)Nc3cccc(F)c3)CC2)cc1	3	-9	0	35*	-17	-1
